For 94 molecules, max response results are on record in PubChem BioAssay AID2314 (National Center for Advancing Translational Sciences (NCATS), 2010).

Where “and” joins values, the source holds several entries; their conditions need not be identical. Identical values can stand only once. Among all 300,000 compounds or so, about 37,000 (12%) were called active. Shown is part of a subset that was picked to be rich in actives. Unmarked numbers belong to inactive results. Cut-off read from the data, not from the text of the source: active = max response mostly above about 13% (no sharp cut-off); inactive = mostly below about 14%.

A short description of this test: Cycloheximide Counterscreen for Small Molecule Inhibitors of Shiga Toxin. Note: read at 38.3 µM for the half of the compounds with a filed dose; 0% is about no effect. The following applies: cell reporter, cycloheximide protein synthesis inhibition counterscreen; hits give high values.
As for `O=C1CCC([N+](=O)[O-])C(c2ccccc2Br)N1` (centres undefined), the max response was -3.57%.

With `N#CCC(=O)NC1CCC(CC2CCC(NC(=O)CC#N)CC2)CC1` (centres undefined), the max response was -6.39%.

Turning to `CCOc1cc(NC(=O)c2ccccn2)c(OCC)cc1NC(=O)c1ccc(OC)cc1`, the max response was -3.64%.

Take `O=C(CCc1nc2ccccc2c(=O)[nH]1)OCC(=O)c1cccc(Cl)c1`: the max response was -1.24%.

As for `Cc1ccc(S(=O)(=O)N2CCC(Oc3ccc(-n4cnnn4)cc3)CC2)cc1`, the max response was -4.88%.

On to `C/C(=N/NC(=S)Nc1ccccc1)c1ccc2c(c1)OCO2`, for which the max response was 33.6% (active).

`COc1cccc(OC)c1C(=O)N1CCN(Cc2cccnc2)CC1`: the max response is -3.44%.

In the case of `O=C(N/N=C/c1cccc([N+](=O)[O-])c1)c1ccncc1`, the max response was 11% (active).

`COC(=O)C1=C(C)NC(=O)NC1/C=C/c1ccccc1` (centres undefined): the max response is 0.456%.

Turning to `O=c1[nH]c2ccccc2n2c(-c3ccccc3)nnc12`, the max response is -2.01%.

As to `O=C(Nc1cccnc1)c1cc(Cl)ccc1Cl`, the max response is 1.75%.

On to `O=C(Nn1cnnc1)c1ccc([N+](=O)[O-])cc1`, for which the max response is -3.89%.

Take `CCCCCN(C(=O)CCC(=O)OCC(=O)NCc1ccc(OC)cc1)c1c(N)n(CCCC)c(=O)[nH]c1=O`: the max response was -0.685%.

Regarding `CCNC(=S)N1CCN(C(=O)c2ccco2)CC1`, the max response is -0.408%.

With `Cc1cc(C=O)c(C)n1-c1ccc(NC2CCCCC2)c([N+](=O)[O-])c1`, the max response is 6.55%.

For `CN1C=CC=C/C1=C1\SC(=S)N(Cc2ccccc2)C1=O`, the max response is 3.74%.

`Oc1cccc2ccc(/C=C/c3ccc(Br)s3)nc12`: the max response is 56.7% (active).

On to `Cc1ccc(N(Cc2cc(=O)[nH]c3ccccc23)C(=O)CCl)cc1`, for which the max response is -3.54%.

As for `O=C(Nc1cccc(C(=O)N2CCCC2)c1)c1ccccc1`, the max response was -1.45%.

As to `Cc1cc(N=Nc2ccc3ccccc3c2)ccc1O`, the max response is 46.6% (active).

Take `Cc1cc(C)nc(Nc2ncn[nH]2)n1`: the max response is -1.33%.

Take `N#Cc1ccc(CSc2nnc(-c3ccccn3)n2-c2ccc(Cl)cc2)cc1`: the max response is -3.26%.

Regarding `Cc1ccc(NC(=O)Cn2nnc(C(=O)NCc3ccco3)c2N)c(C)c1`, the max response is 9.89%.

With `COc1ccc(CNC(=O)C(c2ccc(O)cc2)N(Cc2ccco2)C(=O)c2snc(C(N)=O)c2N)cc1` (centres undefined), the max response is 2.14%.

`Cc1ccsc1/C=N/n1c(=S)[nH]nc(C)c1=O`: the max response was -1.56%.

`COC(=O)CSc1nccc(-c2cccs2)n1`: the max response was 17%.

For the molecule `COc1ccc(C(=O)C2CN(C)CC2C(=O)c2ccc(OC)cc2)cc1` (centres undefined), the max response is 19% (active).

Consider `C=CCn1c(SCC(=O)Nc2nc3ccccc3s2)nnc1-c1ccccc1O`, for which the max response is 6.55%.

Turning to `Cc1ccc(S(=O)(=O)/N=S(\C)C(C)C)cc1` (centres undefined), the max response was -5.61%.

Take `CCOc1ccc(Br)cc1CSC(=N)N`: the max response is -0.921%.

For `Cc1nn(C)c(C)c1C(C)NC(=O)c1ccc(OC2CCN(Cc3ccccn3)CC2)cc1` (centres undefined), the max response was -1.08%.

`CCCCC(=O)Nc1ccc2c(c1)OCCO2`: the max response was 36.8% (active).

For `COC(=O)c1c(C)oc(C)c1S(=O)(=O)NCc1ccc(Cl)cc1`, the max response is -1.57%.

As for `CSCC[C@H](NC(=O)N1CCn2c1nc1ccccc12)C(=O)NC1CCCCC1`, the max response was 19.4%.

Take `Cc1cccc(C)c1OC(=O)CSc1nnc(-c2ccccc2)o1`: the max response was -2.59%.

Regarding `COc1ccc(CN(C(=O)c2cccs2)c2nccs2)cc1OC`, the max response is -2.68%.

For the molecule `O=S(=O)(NCCc1ccncc1)c1ccccc1`, the max response is -2.7%.

With `Cc1ccc2c(cnn2C(=O)CCC(=O)NC2CCCC2)c1`, the max response was 1.35%.

As for `COc1ccc(NC(=O)CCNC(=O)Cn2cnc3sc4c(c3c2=O)CCCC4)cc1OC`, the max response was -3.75%.

On to `O=Cc1c(N2CCN(c3cccc(Cl)c3)CC2)nc2ccccn2c1=O`, for which the max response was 3.1%.

As for `Cc1cc(C)c(OCC(=O)N(Cc2cccs2)C2CCS(=O)(=O)C2)c(C)c1` (centres undefined), the max response was 8.48%.

In the case of `O=C(Nc1nnc(-c2ccc(Cl)cc2)o1)c1ccccc1Br`, the max response was 14.7%.

`COc1ccccc1N1CCN(/N=C\C(Br)=C\c2ccccc2)CC1`: the max response is 21.4%.

Take `CCc1cccc(NC(=O)C2CCCN(S(=O)(=O)c3ccc4[nH]c(=O)ccc4c3)C2)c1` (centres undefined): the max response is 14.1%.

With `COc1cccc(OCC(=O)Nc2ccccc2C(N)=O)c1`, the max response was 34.1% (active).

On to `COc1ccc2c(c1)c(C(=O)N/N=C/c1cccs1)c(C)n2C`, for which the max response was -3.51%.

Regarding `CCO[C@H]1OC(C(=O)Nc2ccccc2)=C[C@@H](C2CC2)[C@@H]1CCCO`, the max response was -1.4%.

As for `O=C(N/N=C/c1cccc2cccnc12)[C@H]1C[C@@H]1c1ccccc1`, the max response is 8.61%.

Take `O=C(Nc1ccc(Br)c2cccnc12)c1ccc(Cn2cc([N+](=O)[O-])cn2)o1`: the max response is -3.97%.

Regarding `CSc1cccc(NC(=O)C2CCCN2S(=O)(=O)c2ccc3c(c2)CCC(=O)N3)c1` (centres undefined), the max response was 25.7% (active).

On to `CCCN(CCC)C(=S)Nc1cc(C(=O)OC)ccc1C(=O)OC`, for which the max response was -1.36%.

As to `O=C(Nc1ccc(F)c([N+](=O)[O-])c1)C1CC(=O)N(Cc2ccccc2)C1` (centres undefined), the max response was -3.3%.

As to `O=C(O)Cc1csc(-c2cccc(Oc3ccccc3)c2)n1`, the max response is -1.21% and 2.4%.

Take `CCN(CC)C(=O)CSc1nnc(-c2cccc(OC)c2)o1`: the max response is 41% (active).

For `CCN(CC(=O)Nc1ccc(Cl)c(S(=O)(=O)N(C)C)c1)Cc1nc2ccccc2c(=O)[nH]1`, the max response is -3.17%.

For `O=C(NCc1ccco1)c1nn2cccnc2c1Cl`, the max response is 7.86%.

Consider `COc1ccc(C(C(=O)NC2CCCC2)N(CCCO)C(=O)Cn2nnc(-c3ccc(C)o3)n2)cc1` (centres undefined), for which the max response is -4.49%.

On to `CC(C)Oc1ccc(CN2CCC(n3nccc3NC(=O)c3cccnc3)CC2)cc1`, for which the max response was 2.69%.

With `Cc1nc(-c2ccc(Cl)cc2)sc1C1(C)CC(c2ccccc2F)=NO1` (centres undefined), the max response is 20.7% (active).

Consider `Cc1ccc(NS(=O)(=O)c2ccc(F)cc2)nc1`, for which the max response was -3.76%.

As for `Cc1noc(C)c1-c1ccc2ncnc(NCc3ccc(F)c(F)c3)c2c1`, the max response is -5.05%.

Consider `CCOC(=O)CSc1nnc(-c2ccncc2)o1`, for which the max response was 1.84%.

Take `Cc1cccn2c(=O)c3cc(C(=O)NCCN4CCOCC4)c(=N)n(Cc4cccnc4)c3nc12`: the max response was -3.88%.

Consider `COc1ccc(Cc2nnnn2CC(=O)O)cc1`, for which the max response is -1.14%.

In the case of `CN(Cc1cnccn1)C(=O)c1cc(COc2cccc(C(F)(F)F)c2)on1`, the max response was 37.1% (active).

Turning to `CS(=O)(=O)N(CC(=O)N1CCN(c2cccc(Cl)c2)CC1)c1ccccc1`, the max response is -1.4%.

For the molecule `O=C(CSc1nnc(-c2c[nH]c3ccccc23)o1)c1ccccc1`, the max response was 8.16%.

Consider `Cc1ccnc(N2C(=O)c3ccccc3C2Nc2ccc3c(c2)OCCO3)c1` (centres undefined), for which the max response is 42.1% (active).

For `COc1ccc2nc(/N=C(\N)NC(=O)Nc3ccccc3)nc(C)c2c1`, the max response was 21.4% (active).

As for `Cn1cc(S(=O)(=O)Nc2ccc(Cl)cc2Cl)c(=O)n(C)c1=O`, the max response was -2.38%.

As to `O=C(CSC(=S)N1CCCCC1)c1c(F)cccc1F`, the max response was 42.5% (active).

For `Cc1ccc(/C=C2/SC(=S)N(CCC(=O)NCCCN3CCOCC3)C2=O)cc1`, the max response was 11.5% (active).

On to `Cc1ccc(CNC(=O)C(=O)c2cn(CC(=O)N3CCOCC3)c3ccccc23)cc1`, for which the max response was 17.6% (active).

Regarding `O=C(/C=C/c1cccc([N+](=O)[O-])c1)N1CCN(Cc2ccccc2)CC1`, the max response is 21.5%.

As to `Cc1ccc(C)c(NS(=O)(=O)c2c(C)[nH]c(C)c2C(=O)N2CCCCC2)c1`, the max response was -4.94%.

Take `Cc1ccc(SCC(=O)c2cc(C)c(OC(=S)N(C)C)c(C)c2)cc1`: the max response is 26.1% (active).

Turning to `CC(C)CC(=O)c1c[nH]c(C(=O)NCc2ccccc2)c1`, the max response was -3.39%.

With `N=C(N)SCc1cccc2ccccc12`, the max response is -4.81%.

Turning to `CCOc1ccccc1NS(=O)(=O)c1cc2c3c(c1)C(C)C(=O)N3CCC2` (centres undefined), the max response was -3.18%.

In the case of `Cc1cc(=O)n2[nH]c(-c3sccc3-n3c(C)ccc3C)cc2n1`, the max response is 5.31%.

As for `COc1cc(CN2CCN(Cc3ccc(C)cc3)CC2)c([N+](=O)[O-])cc1OC`, the max response is -2.69%.

On to `O=C(O)Cc1ccc(NCc2ccccc2Cl)cc1`, for which the max response was 23.5%.

`Cc1cc(C)cc(Oc2nc3c(C)cccn3c(=O)c2/C=C(\C#N)C(=O)NC2CCS(=O)(=O)C2)c1` (centres undefined): the max response was -2.61%.

As for `CSc1ncc(Cl)c(C(=O)Nc2cc(C)ccc2C)n1`, the max response is 7.29%.

Turning to `S=c1[nH]nc(-c2cc(-c3ccccc3)n[nH]2)n1/N=C/c1c2ccccc2cc2ccccc12`, the max response was -3.32%.

For the molecule `CCOC(=O)c1ccc(N=C2SC(C(=O)NC)CC(=O)N2CCc2ccccc2)cc1` (centres undefined), the max response is 1.86%.

For `O=C(NC1CCN(S(=O)(=O)c2ccc(F)cc2)CC1)c1ccccc1`, the max response is -0.862%.

For `COc1cc(Cl)c(C)cc1NC(=O)CSc1nnc(-c2ccco2)n1CC(C)C`, the max response is -3.52%.

`C=CCc1c(C)nc2cc(-c3ccccc3)[nH]n2c1=O`: the max response was 37% (active).

As to `Cc1ccc(O)c(CCc2ccccc2)n1`, the max response is 17.6% (active).

Take `Cc1cccc(NC(=O)NC2(C)CCS(=O)(=O)C2)c1` (centres undefined): the max response was 1.38%.

Turning to `COc1ccc(C(=O)NCCn2nc(C)cc2C)cc1OC1CCN(C(C)=O)CC1`, the max response is 1.36%.

As for `CCOc1ccccc1NC(=O)NC1CCCCCCC1`, the max response is 10.6%.

As for `CC[C@H](C)[C@H](NC(=O)[C@H](Cc1ccc(O)cc1)NC(=O)[C@@H](NC(=O)[C@H](CCCN=C(N)N)NC(=O)[C@@H](N)CC(=O)O)C(C)C)C(=O)N[C@@H](Cc1cnc[nH]1)C(=O)N1CCC[C@H]1C(=O)N[C@@H](Cc1ccccc1)C(=O)O`, the max response is 16%.
